Laboratory results from PubChem BioAssay (NCATS).
Records with an inconclusive call do not appear. Values without a mark were called inactive. Calls of active or inactive are those of the source. The call rests on the fitted dose curve; in most records, active means well fitted cell-killing curve with a large enough effect; inconclusive means small, poorly fitted or top-dose-only effect, or effect the other way; inactive means no such curve, though single readings can be large or run the other way.

test: Viability qHTS for spleen associated tyrosine kinase inhibitor (SYKi) naive MV4-11 cells (AID 1963823); conditions: MV4-11 AML viability, CellTiter-Glo luminescence, 72 h; series mostly up to 45 µM; viability (% of control): at the top concentration; further: nearly all actives have a fitted effect of over 40% in size
Method in brief: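 SYK inhibitor-naive MV4-11 cells, 500 per well, exposed to compounds for 72 hr at 37 C, 5% CO2. Viability read as CellTiter-Glo luminescence after 10 min at room temperature.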
Potency means the concentration at half of the fitted maximal effect.

Structure (SMILES)	Potency	viability (% of control)
CC1CC(=O)C2C(O)(C1)CC(O)C13OC1c1c(O)cccc1C(=O)C23O (configuration not stated)	14.3 µM (active)	
CNC(=O)[C@H]1O[C@@H](n2cnc3c(NCc4ccc(N)c(I)c4)ncnc32)[C@H](O)[C@@H]1O		77.1% [at 9.25 µM]
Cc1cc(-c2nc(-c3ccc(OC(F)(F)F)cc3)no2)nn1Cc1ccnc(N2CCN(C3CC3)CC2)c1		20.4%
c1ccc(-c2[nH]ncc2-c2ccnc3ccccc23)nc1		76.1%
Cc1cn2c(n1)Cc1ccc(Cl)cc1C(c1ccc(N)cc1)=N2	14.6 µM (active)	
CC(=O)/C=C/C1C(C)CC(O[C@@H]2O[C@H](CO)[C@@H](O)[C@H](O)[C@H]2O)CC1(C)C (some centres not stated)		61.2%
CCC(C)C(=O)O[C@H]1[C@@H](OC(=O)c2ccoc2)C[C@](C)(O)[C@]23OC(C)(C)[C@H](C[C@H](OC(=O)c4ccoc4)[C@]12COC(C)=O)[C@H]3OC(C)=O (some centres not stated)		65.9% [at 17.3 µM]
CC(=O)[C@H]1CC[C@H]2[C@@H]3CC=C4C[C@@H](OS(=O)(=O)O)CC[C@]4(C)[C@H]3CC[C@]12C		75.2%
COc1cc(CCC2=NN=C(NC(=O)c3ccc(N4C[C@@H](C)N[C@@H](C)C4)cc3)C2)cc(OC)c1	0.461 µM (active)	
CC1(C)CCCC2(C)C1C(OC(=O)/C=C/C=C/C=O)C=C1COC(=O)C12O (configuration not stated)	5.02 µM (active)	
NS(=O)(=O)c1ccc(N2CCN(CC[C@@H]3OCCc4ccccc43)CC2)cc1	11.6 µM (active)	
CC(=O)O[C@@H]1C(=O)C(C)=C(CCC(C)CC(=O)O)[C@@]2(C)CCCC(C)(C)C12 (some centres not stated)		69.3%
